Out of some 360,000 compounds screened, about 4,200 (1.2%) were called active. Shown is part of a subset that was picked to be rich in actives. Unmarked numbers belong to inactive results.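 Rule for the calls: active = mean replicate inhibition at least 60% with every replicate also reaching 60%; inconclusive = only one of the two criteria is met; inactive = mean below 60% and not all replicates reaching 60%.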

The nature of the assay: inhibitors of PAX8-driven TPO luciferase reporter, primary screen, RMG-I cells, single concentration (AID 652154).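 Note: luciferase light reporting Pax8 driven TPO promoter activity; plate controls were median of neutral control wells for no effect and mitoxantrone controls for full effect.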 Conditions: SteadyGlo, 24 h, at 12.6 µM, active compounds read high.
Regarding `CCCNC(=O)C[C@H]1CC[C@H]2[C@@H](COc3ccc(NC(=O)Nc4c(C)noc4C)cc3C(=O)N2C)O1`, the inhibition was -6.6%.
As to `COc1ccc(-c2cc(C(=O)NCCCN3CCCC3=O)c3ccccc3n2)cc1OC`, the inhibition was 2.26%.
For `COc1ccccc1/C=C1\SC(=O)N(CCC(=O)N(C)C2CCS(=O)(=O)C2)C1=O` (configuration not stated), the inhibition is -11.6%.
In the case of `CC(=O)c1ccc(S(=O)(=O)NCc2nnnn2-c2ccccc2)cc1` it was 3.71%.
In the case of `O=C(C[C@H]1CC[C@@H]2[C@H](COC[C@H](O)CN2S(=O)(=O)c2ccc(Cl)cc2)O1)N[C@@H]1CCN(Cc2ccccc2)C1` it was 32.3%; in that of `COc1ccc(-c2csc3ncnc(N4CCN(S(=O)(=O)c5ccccc5C#N)CC4)c23)cc1`, 9.25%.
With `C[C@@H]1CN([C@@H](C)CO)C(=O)c2cc(NS(=O)(=O)c3ccccc3)ccc2O[C@H]1CN(C)CC1CC1`, the inhibition was -3.75%.
With `COc1ccc(N(C)C(=O)CCS(=O)(=O)c2cccc3nsnc23)cc1`, the inhibition is 1.7%.
In the case of `C[C@@H]1CCCCO[C@@H](CN(C)S(=O)(=O)c2cccs2)[C@@H](C)CN([C@@H](C)CO)C(=O)c2cc(NS(=O)(=O)c3ccc(F)cc3)ccc2O1` it was 32%; in that of `O=C(NCCN1CCOCC1)c1ccc2c(c1)N(Cc1cccc(Cl)c1)C(=O)c1ccccc1S2(=O)=O`, -1.71%.
With `COc1ccccc1-c1ccc2c(c1)O[C@H](CN(C)C(=O)c1cccnc1)[C@H](C)CN([C@@H](C)CO)S2(=O)=O` the figure was -1.96%; with `C[C@H](CO)N1C[C@H](C)[C@@H](CN(C)S(=O)(=O)c2cccc(F)c2)Oc2cc(C#CCN(C)C)ccc2S1(=O)=O`, 14.6%; with `C[C@H](CO)N1C[C@H](C)[C@H](CN(C)Cc2ccncc2)Oc2ccc(NS(=O)(=O)c3ccc(F)cc3)cc2CC1=O`, 6.06%.
With `C[C@@H]1CCCCO[C@H](CN(C)C(=O)Nc2ccc(C(F)(F)F)cc2)[C@@H](C)CN([C@@H](C)CO)C(=O)c2cc(NS(=O)(=O)c3cccs3)ccc2O1` the figure was 80.1% (active); with `C=CC[C@H](CC(=O)NCCO)C(=O)N[C@@H](COC(=O)[C@@H](CC=C)Cc1ccc(F)cc1)Cc1c[nH]c2ccccc12`, 8.97%.
As for `O=C(NC(Cc1c[nH]c2ccccc12)C(=O)N/N=C/c1ccc(Br)cc1)c1cccs1` (configuration not stated), the inhibition was -2.62%.
As to `C[C@@H]1CCCCO[C@H](CN(C)C(=O)NC2CCCCC2)[C@H](C)CN([C@H](C)CO)C(=O)c2cc(NC(=O)Nc3ccc(F)cc3)ccc2O1`, the inhibition is 70.7% (active).
In the case of `Cc1ccccc1S(=O)(=O)N1CC[C@H]2[C@H](CO)Nc3ccc(-c4cccc(F)c4)cc3[C@H]21` it was -9.62%; in that of `COc1ccc(NC(=O)N(C)C[C@H]2Oc3ccc(NS(=O)(=O)c4ccc(C)cc4)cc3C(=O)N([C@@H](C)CO)C[C@H]2C)cc1`, 2.38%.
With `COC(=O)CSc1nnc(NC(=O)CCc2ccccc2)s1` the figure was -0.955%; with `COc1ccccc1-c1ccc2c(c1)O[C@H](CN(C)C(=O)c1cccnc1)[C@@H](C)CN([C@H](C)CO)S2(=O)=O`, 15%; with `COC(=O)/C=C\C(=O)Nc1cccc([N+](=O)[O-])c1`, 87.5% (active).
With `O=C(C1CCOCC1)N1CC(=O)N2[C@H](CO)[C@H](c3ccc(C#Cc4cccc(F)c4)cc3)[C@H]2C1` the figure was -14.5%; with `C[C@H]1CN([C@@H](C)CO)C(=O)c2cccc(NS(=O)(=O)c3cn(C)cn3)c2O[C@@H]1CN(C)C(=O)Nc1ccc(F)cc1`, -9.83%; with `CNC(=O)C1CCN(S(=O)(=O)c2c(C)noc2/C=C/c2cccc(C)c2)CC1`, -0.657%.
For the compound `C=CCC[C@@H](Cc1ccc(F)cc1)C(=O)OC[C@H](Cc1c[nH]c2ccccc12)NC(=O)[C@@H](CC=C)CC(=O)N(CCO)Cc1ccccc1`, the inhibition was 75.3% (active).
In the case of `COc1ccc(C[C@@H]2CCc3cnnn3COC[C@H](c3ccccc3)NC2=O)cc1` it was 1.19%; in that of `C/C=C/c1ccc([C@H]2[C@@H](CNC(=O)NC(C)C)N(C(=O)C3CCC3)[C@H]2CO)cc1`, 6.6%; in that of `CO[C@H]1CN(C)C(=O)c2ccc(NC(=O)C3CCC3)cc2OC[C@@H](C)NC[C@H]1C`, 9.77%.
With `COc1ccc(NC(=O)N(C)C[C@H]2Oc3ccc(N(C)C)cc3C(=O)N([C@@H](C)CO)C[C@H]2C)cc1` the figure was -20.3%.
Take `C[C@H](CO)N1C[C@H](C)[C@@H](CN(C)Cc2ccc3c(c2)OCO3)OCCCC[C@H](C)Oc2ccc(NC(=O)Nc3ccc(C(F)(F)F)cc3)cc2C1=O`: the inhibition is 36.6%.
With `C=CCn1c(C)cc(C2=NNC(=NCC)SC2)c1C` the figure was 107% (active); with `O=C(NC1CCC1)[C@@H]1[C@@H](CO)[C@@H]2Cn3c(ccc(/C=C/c4ccccc4)c3=O)[C@@H]2N1Cc1ccncc1`, 7.46%.
On to `C[C@H]1CCCCO[C@@H](CN(C)Cc2ccc3c(c2)OCO3)[C@@H](C)CN([C@@H](C)CO)C(=O)c2cc(NC(=O)c3ccccc3)ccc2O1`, for which the inhibition is 10.2%.
In the case of `Cc1noc(C)c1NC(=O)N(C)C[C@@H]1OCCCC[C@H](C)Oc2ccc(NC(=O)C3CCCCC3)cc2C(=O)N([C@H](C)CO)C[C@@H]1C` it was 9.59%.
With `COc1ccc(N2CCN(S(=O)(=O)c3ccc4c(c3)N(C(C)=O)CCO4)CC2)cc1` the figure was 3.96%; with `COc1ccc(CN(C)C[C@@H]2OCCCC[C@@H](C)Oc3ccc(NC(=O)Nc4ccc(OC)cc4)cc3C(=O)N([C@@H](C)CO)C[C@@H]2C)cc1`, -12.3%.
With `O=C(c1cccnc1)N1CC2(C1)[C@@H](c1ccccc1)[C@H](CO)N2C(=O)C1CCC1`, the inhibition was -5.13%.
In the case of `Cn1c(=O)[nH]c(=O)c2c1nc(N1CCN(C(c3ccccc3)c3ccccc3)CC1)n2CCO` it was 84.2% (active).
For `O=C(C[C@H]1CC[C@@H](NC(=O)Nc2ccc(C(F)(F)F)cc2)[C@H](CO)O1)NCc1cc(F)cc(F)c1`, the inhibition is -5.75%.
For `CCCN1C[C@@H](C)[C@@H](OC)CN(C)C(=O)c2cc(NC(=O)Nc3cccc(F)c3)ccc2OC[C@@H]1C`, the inhibition is 13.5%.
Turning to `Cn1cnc(S(=O)(=O)N2C[C@H](O)COC[C@@H]3O[C@H](CC(=O)NC4CCCC4)CC[C@H]32)c1`, the inhibition was -34%.
Consider `COc1ccc(CN(C)C[C@@H]2OCCCC[C@@H](C)Oc3ccc(NC(=O)Nc4ccc(C(F)(F)F)cc4)cc3C(=O)N([C@H](C)CO)C[C@H]2C)cc1`, for which the inhibition was -16.7%.
Turning to `CO[C@H]1O[C@H](CO)[C@@H](OC(=O)Nc2ccc(C(F)(F)F)cc2)[C@H](OC(=O)Nc2ccc3c(c2)OCO3)[C@H]1OC(=O)Nc1ccc2c(c1)OCO2`, the inhibition was 72.5% (active).
With `Cc1ccc(C)c(OCC(=O)N2CCN(C(=O)c3ccco3)CC2)c1` the figure was 64.3% (active).
With `Cc1ccc(/C=N/NC(=O)COc2ccccc2-c2ccccc2)cc1` the figure was 87.7% (active); with `COCC(=O)Nc1ccc2c(c1)C(=O)N(C)C[C@@H](OC)[C@H](C)CN(C(=O)c1ccccn1)[C@@H](C)CO2`, 2.92%.

Source of the values: PubChem BioAssay AID652154 (Broad Institute, 2013).
